Here are results for eleven sequences from publication PMC5700166.

What all share (test): protein-binding microarray (PBM); PBM: ~300 nM protein, 6 mM HEPES pH 7.8, 80 mM KCl, 0.5 mM EDTA, 0.5 mM EGTA, 6% glycerol, 35 ng/ul poly-dIdC, 1% milk, 1 h, room temperature; Ap Aiptasia and Nv Nematostella (sea anemones) / Co Capsaspora / Aq Amphimedon (sponge) / Dm Drosophila / Hu human; RHD is the Rel homology domain; high values mean tight binding
What all share (settings): dsDNA, one strand shown

The target of assay [1] is T1, GST-Ap-NF-kB RHD (Exaiptasia pallida (Aiptasia), UniProt A0A913YAJ5 2-422).
T1 sequence: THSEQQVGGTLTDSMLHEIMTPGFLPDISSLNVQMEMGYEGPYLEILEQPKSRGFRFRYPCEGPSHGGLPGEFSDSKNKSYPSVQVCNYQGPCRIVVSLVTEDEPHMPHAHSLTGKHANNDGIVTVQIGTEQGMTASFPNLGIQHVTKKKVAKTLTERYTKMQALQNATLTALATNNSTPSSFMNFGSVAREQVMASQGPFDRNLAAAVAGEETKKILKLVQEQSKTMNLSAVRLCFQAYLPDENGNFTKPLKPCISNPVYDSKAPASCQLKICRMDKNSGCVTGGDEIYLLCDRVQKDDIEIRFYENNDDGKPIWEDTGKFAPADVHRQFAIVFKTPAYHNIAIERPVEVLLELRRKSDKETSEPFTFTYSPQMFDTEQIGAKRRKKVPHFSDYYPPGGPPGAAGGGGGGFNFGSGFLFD

The target in assay [2] is T2, GST-Nv-NF-kB (Cys allele) (Nematostella vectensis, UniProt E5G601 2-411).
T2 sequence: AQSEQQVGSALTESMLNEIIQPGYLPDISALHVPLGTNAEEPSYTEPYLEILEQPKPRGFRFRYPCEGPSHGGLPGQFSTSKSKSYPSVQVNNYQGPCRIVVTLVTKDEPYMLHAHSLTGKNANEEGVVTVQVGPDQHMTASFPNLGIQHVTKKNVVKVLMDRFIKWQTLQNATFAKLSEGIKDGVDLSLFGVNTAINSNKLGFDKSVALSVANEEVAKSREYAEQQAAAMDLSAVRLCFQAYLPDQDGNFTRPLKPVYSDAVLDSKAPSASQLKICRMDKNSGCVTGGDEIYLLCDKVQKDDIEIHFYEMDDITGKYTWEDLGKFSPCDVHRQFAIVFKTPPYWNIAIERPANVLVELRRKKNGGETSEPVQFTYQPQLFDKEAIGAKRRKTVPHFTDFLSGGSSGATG

For assay [3], the target named is T3, GST-Nv-NF-kB (Ser allele) (Nematostella vectensis, UniProt A7UNT2 2-411).
T3 sequence: T2 sequence with Q21R, C66S, S207N, E215Q, V217A, E225K, A268E, D399E

For assay [4], the target named is T4, GST-Co-NF-kB (Capsaspora owczarzaki, UniProt F1ARL5 200-546).
T4 sequence: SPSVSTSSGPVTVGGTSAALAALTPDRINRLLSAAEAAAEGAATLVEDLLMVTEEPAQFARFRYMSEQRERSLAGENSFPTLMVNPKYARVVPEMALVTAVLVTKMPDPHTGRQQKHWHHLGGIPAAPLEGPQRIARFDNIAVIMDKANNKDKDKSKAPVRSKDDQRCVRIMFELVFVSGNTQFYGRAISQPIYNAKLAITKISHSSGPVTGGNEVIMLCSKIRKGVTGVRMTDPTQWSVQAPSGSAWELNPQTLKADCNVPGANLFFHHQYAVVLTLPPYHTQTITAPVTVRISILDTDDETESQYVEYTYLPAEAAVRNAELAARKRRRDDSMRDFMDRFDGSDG

Assay [5] has as its target T5, GST-Dm-Relish (Drosophila melanogaster, UniProt Q94527 99-473).
T5 sequence: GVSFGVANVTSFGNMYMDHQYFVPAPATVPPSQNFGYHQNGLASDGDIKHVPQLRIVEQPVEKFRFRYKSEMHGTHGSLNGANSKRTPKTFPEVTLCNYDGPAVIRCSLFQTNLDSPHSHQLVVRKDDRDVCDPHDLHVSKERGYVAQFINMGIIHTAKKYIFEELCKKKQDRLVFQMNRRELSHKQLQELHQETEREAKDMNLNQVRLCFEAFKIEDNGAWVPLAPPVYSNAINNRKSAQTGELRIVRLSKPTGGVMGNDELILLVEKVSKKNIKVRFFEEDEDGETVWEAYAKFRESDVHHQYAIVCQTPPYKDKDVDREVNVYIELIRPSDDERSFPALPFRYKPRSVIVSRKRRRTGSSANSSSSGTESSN

Assay [6] concerns the target T6, GST-Aq-NF-kB (Amphimedon queenslandica, UniProt A9Y5G7 2-389).
T6 sequence: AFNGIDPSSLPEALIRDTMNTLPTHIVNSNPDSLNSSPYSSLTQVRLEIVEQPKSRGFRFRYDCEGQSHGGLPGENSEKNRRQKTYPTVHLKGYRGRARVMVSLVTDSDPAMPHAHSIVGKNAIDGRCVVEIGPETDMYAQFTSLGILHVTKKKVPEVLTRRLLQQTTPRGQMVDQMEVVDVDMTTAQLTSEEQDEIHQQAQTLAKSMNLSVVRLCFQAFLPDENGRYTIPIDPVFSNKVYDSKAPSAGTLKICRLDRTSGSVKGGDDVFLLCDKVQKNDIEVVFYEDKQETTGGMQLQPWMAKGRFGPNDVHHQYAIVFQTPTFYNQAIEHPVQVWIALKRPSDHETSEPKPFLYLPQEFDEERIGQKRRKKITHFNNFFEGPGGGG

Assay [7] addresses GST-Hu-p50 (Homo sapiens, UniProt P19838 7-356).

Positions count from the first letter of the chain named.

GST-Hu-p50, sequence (P19838 7-356): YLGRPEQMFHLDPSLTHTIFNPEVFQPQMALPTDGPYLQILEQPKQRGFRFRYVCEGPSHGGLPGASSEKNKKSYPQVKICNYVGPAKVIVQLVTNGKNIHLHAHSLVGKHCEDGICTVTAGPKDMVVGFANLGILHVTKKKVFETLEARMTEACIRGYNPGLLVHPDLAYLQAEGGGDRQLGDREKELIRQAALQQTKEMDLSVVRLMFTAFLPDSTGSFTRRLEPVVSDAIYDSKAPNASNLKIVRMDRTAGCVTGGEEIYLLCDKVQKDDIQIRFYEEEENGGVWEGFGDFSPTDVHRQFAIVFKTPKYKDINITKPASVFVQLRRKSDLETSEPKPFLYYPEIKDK

In the case of “CCGATTAACATCAGCAACCCCCCTGATGTTAATCGGGTCTTGATTCGCTTGACGCTGCTG”, the binding signal in assay [1] is 5.04 z-score; in assay [2] it was 3.58 z-score; in assay [3], 3.86 z-score; in assay [4], 2.82 z-score; in assay [5], 6.14 z-score; in assay [6], 4.16 z-score. Besides, the binding signal in assay [7] came to 4.83 z-score.

“CCGATTAACATCAGGGGGAGGTATGATGTTAATCGGGTCTTGATTCGCTTGACGCTGCTG”: the binding signal in assay [1] stood at 4.66 z-score; in assay [2], 4.16 z-score; in assay [3], 5.35 z-score; in assay [4], 6.26 z-score; in assay [5], 2.41 z-score; in assay [6] it was 3.87 z-score. In addition, in assay [7], the binding signal turned out to be 4.35 z-score.

“CCGATTAACATCAGAAAATACCCTGATGTTAATCGGGTCTTGATTCGCTTGACGCTGCTG”: the binding signal came to 5.86 z-score in assay [1]; 8.27 z-score in assay [2]; 7.72 z-score in assay [3]; 1.93 z-score in assay [4]; 6.76 z-score in assay [5]; 7.37 z-score in assay [6]. In addition, in assay [7], the binding signal turned out to be 6.32 z-score.

For “CCGATTAACATCAATATATTCCCTGATGTTAATCGGGTCTTGATTCGCTTGACGCTGCTG”, the binding signal was 4.19 z-score in assay [1]; 4.64 z-score in assay [2]; 4.95 z-score in assay [3]; 4.09 z-score in assay [4]; 2.1 z-score in assay [5]; 3.52 z-score in assay [6]. Besides, the binding signal in assay [7] was determined as 2.88 z-score.

“CCGATTAACATCAGGGGAACAAATGATGTTAATCGGGTCTTGATTCGCTTGACGCTGCTG”: the binding signal stood at 3.88 z-score in assay [1]; 4.83 z-score in assay [2]; 5.44 z-score in assay [3]; 7.72 z-score in assay [4]; 3.13 z-score in assay [5]; 4.15 z-score in assay [6]. In assay [7], this sequence registered a binding signal of 3.24 z-score.

For “CCGATTAACATCACAAGTTTCCCTGATGTTAATCGGGTCTTGATTCGCTTGACGCTGCTG”, the binding signal in assay [1] was determined as 4.14 z-score; in assay [2], 5.33 z-score; in assay [3], 5.84 z-score; in assay [4] it was 4.92 z-score; in assay [5], 2.52 z-score; in assay [6], 5.24 z-score. In addition, the binding signal in assay [7] came out at 4.17 z-score.

In the case of “CCGATTAACATCAGGGGGAAGTATGATGTTAATCGGGTCTTGATTCGCTTGACGCTGCTG”, the binding signal in assay [1] turned out to be 5.44 z-score; in assay [2] it was 6.23 z-score; in assay [3], 7.96 z-score; in assay [4], 8.17 z-score; in assay [5], 5.72 z-score; in assay [6], 5.16 z-score. In assay [7], the binding signal was 5.57 z-score.

In the case of “CCGATTAACATCAAGGGGATTTCTGATGTTAATCGGGTCTTGATTCGCTTGACGCTGCTG”, the binding signal in assay [1] came out at 9.69 z-score; in assay [2], 10.8 z-score; in assay [3], 12.7 z-score; in assay [4], 2.79 z-score; in assay [5] it was 9.09 z-score; in assay [6] it was 7.73 z-score. Moreover, in assay [7], the binding signal was 7.98 z-score.

“CCGATTAACATCAGAAAGCCCCCTGATGTTAATCGGGTCTTGATTCGCTTGACGCTGCTG”: the binding signal stood at 6.56 z-score in assay [1]; 7.59 z-score in assay [2]; 5.42 z-score in assay [3]; 2.16 z-score in assay [4]; 7.39 z-score in assay [5]; 6.98 z-score in assay [6]. In assay [7], this sequence yielded a binding signal of 6.29 z-score.

On to “CCGATTAACATCATATTCCCCCATGATGTTAATCGGGTCTTGATTCGCTTGACGCTGCTG”, for which the binding signal in assay [1] is 6.56 z-score; in assay [2], 7.4 z-score; in assay [3] it was 7.13 z-score; in assay [4] it was 8.84 z-score; in assay [5] it was 3.91 z-score; in assay [6], 5.97 z-score. Also, in assay [7], the binding signal was 6.3 z-score.

For the sequence “CCGATTAACATCAAAGTCCCCCGTGATGTTAATCGGGTCTTGATTCGCTTGACGCTGCTG”, the binding signal is 6.78 z-score in assay [1]; 5.8 z-score in assay [2]; 6.12 z-score in assay [3]; 6.7 z-score in assay [4]; 7.35 z-score in assay [5]; 5.87 z-score in assay [6]. Moreover, in assay [7], the binding signal amounted to 5.37 z-score.
